Rows were chosen to be rich in hits. Some 1.8% of all compounds tested hit in one or more screens of this group.
UBC9 SUMO inh – blocks human SUMOylation mediated by UBC9; 290,000 compounds, 0.36% hits; AID 2006; inhibition, % at 35 µM; P63279; HTRF SUMOylation assay, SAE1/SAE2 + UBC9, in vitro; in the data active = inhibition above about 50%, passing the limit was not always enough
Target sequence (P63279 whole entry, looked up): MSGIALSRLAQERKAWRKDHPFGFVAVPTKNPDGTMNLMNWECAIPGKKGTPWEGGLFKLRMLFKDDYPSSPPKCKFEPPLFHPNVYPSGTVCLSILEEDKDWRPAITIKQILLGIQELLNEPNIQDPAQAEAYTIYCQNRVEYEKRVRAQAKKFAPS
PHOSPHO1 inh – PHOSPHO1 (human) inhibition. Q8TCT1. recombinant PHOSPHO1, absorbance phosphatase assay. inhibition, % at 13.3 µM. 290,000 compounds, 1.1% hits. AID 1565; in the data active = inhibition above about 60%
Target sequence (Q8TCT1 whole entry, looked up): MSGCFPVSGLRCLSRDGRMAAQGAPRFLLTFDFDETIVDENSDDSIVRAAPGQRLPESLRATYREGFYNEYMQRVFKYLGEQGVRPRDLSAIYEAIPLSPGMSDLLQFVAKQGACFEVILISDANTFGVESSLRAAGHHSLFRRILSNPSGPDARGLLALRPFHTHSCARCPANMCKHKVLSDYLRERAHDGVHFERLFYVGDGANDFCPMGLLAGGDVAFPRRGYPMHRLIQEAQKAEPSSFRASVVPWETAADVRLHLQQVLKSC
p-CIP stab down – compounds decreasing mouse p/CIP protein stability; F442A p/CIP-EGFP cells, EGFP fluorescence, 16 h; 290,000 compounds, 0.01% hits; Q05BA5; decrease of EGFP signal, % at 10 µM;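 active = EGFP signal decrease of at least 30% at 10 µM or well 3 SD below plate mean, unless failing retest; inactive = the rest, including hits failing retest or dose response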
NadD inh – blocks S. aureus nicotinate mononucleotide adenylyltransferase. purified NadD enzyme, colorimetric absorbance read-out. inhibition, % at 20 µM. 360,000 compounds, 0.78% hits; in the data active = inhibition above about 26%
NadD conf – confirmation of Staphylococcus aureus NadD inhibitors; shares compounds with NadD inh; purified S. aureus NadD, colorimetric enzyme assay; inhibition, % at 20 µM; 2,000 compounds, 13% hits; AID 624309; in the data active = inhibition mostly above about 42%, no sharp cut-off; inactive = mostly below about 42%
* hit, by the source's call; . = no result shown.

SMILES	UBC9 SUMO inh	PHOSPHO1 inh	p-CIP stab down	NadD inh	NadD conf
O=C(Nc1ccc(N2CCCC2)cc1)c1ccc([N+](=O)[O-])cc1Cl	2.0	-4.4	12.1	35.9*	-1.7
CCOc1ccc(C2C(C#N)=C(N)N(c3sc4c(c3C#N)CCCC4)C3=C2C(=O)CCC3)cc1 (centres undefined)	14.0	55.6	-9.7	55.5*	12.9
C=CCNc1nc(NCc2ccc(NC(C)=O)cc2)c2sc(-c3ccccc3)cc2n1	.	.	.	31.5*	21.5
CCn1nnnc1NCc1cccn1C	-1.7	1.0	-4.2	34.7*	22.1
O=C(NC(C(=O)N/N=C/c1c2ccccc2cc2ccccc12)c1n[nH]c(=O)c2ccccc12)c1ccccc1 (centres undefined)	7.3	32.7	29.7	51.3*	23.4
Cc1ccc(C(C)C)c(OCC(=O)NNC(=O)CC2OC(=O)c3ccccc32)c1 (centres undefined)	.	.	.	9.6	.
COCc1cc(=O)n2[nH]c(-c3ccsc3-n3c(C)ccc3C)cc2n1	48.2	40.8	-18.7	56.1*	42.8*
N#C/C(=C\c1coc2ccccc2c1=O)C(N)=S	6.4	31.7	14.6	21.7	.
CSc1ccc(NC(=O)CSc2nc3[nH]c(=O)cc(O)c3s2)cc1	.	.	.	53.7*	27.7
O=C(NCc1ccc(Cl)nc1)c1csc([C@@H]2C[C@H](O)[C@@H](CO)O2)n1	.	.	.	-2.3	.
CC1C(c2ccccc2)OCCN1C(=S)Nc1ccc(S(=O)(=O)N2CCCCC2)cc1 (centres undefined)	.	.	.	-2.3	.
CCn1c(SCC(=O)Nc2nc(-c3ccc(C)cc3)cs2)nnc1-c1ccccc1O	-47.9	13.9	-3.6	37.4*	43.1*
O=C(NCCN1CCN(c2ccccc2)CC1)c1ccc2c(c1)[nH]c(=S)n1c3ccccc3nc21	29.2	-4.6	-7.4	13.1	.
O=C1CC(=C2c3ccccc3-c3ccccc32)C(=O)N1CCN1CCN(c2ccccc2)CC1	.	.	.	38.2*	27.2
O=C(CCN1C(=O)c2ccccc2C1=O)N1CCN(c2ccccc2)CC1	3.4	-23.4	-5.7	-5.4	.
COc1ccc(C2c3c(c(C)c(C)oc3=O)Oc3c(C)c(C)oc(=O)c32)cc1	.	.	.	0.5	.
CCCCCC(=O)Nc1nc(C)c(-c2csc(Nc3cc(OC)ccc3OC)n2)s1	8.2	50.0	-2.2	14.3	.
Cc1ccc(CNC(=O)c2cc3c(=O)n4ccccc4nc3n(Cc3ccco3)c2=N)cc1	19.9	-17.2	-9.5	40.5*	32.4
COc1ccc(-c2[nH]ncc2CN2CCC(N3CCSCC3)CC2)c(F)c1	10.7	27.9	-29.2	-3.4	.
Cc1[nH]c2ccccc2c1Cc1n[nH]c(=S)o1	12.0	90.4*	-3.6	3.1	.
CC(C)=C1C(=O)NN(c2ccc(F)c(Cl)c2)C1=O	23.2	30.7	2.2	-5.9	.
CCC(C)C(N)C1=NC(C(=O)N[C@@H](CC(C)C)C(=O)N[C@H](CCC(=O)[O-])C(=O)N[C@H](C(=O)N[C@H]2CCCCNC(=O)[C@H](CC(N)=O)NC(=O)[C@@H](CC(=O)[O-])NC(=O)[C@H](Cc3cnc[nH]3)NC(=O)[C@@H](Cc3ccccc3)NC(=O)[C@H]([C@@H](C)CC)NC(=O)[C@@H](CCCN)NC2=O)[C@@H](C)CC)CS1.[Zn+2] (some centres undefined)	.	.	.	20.6	.
CCOC(=O)c1cc(OC)c2cccc(CN3CCC(C)(C(=O)NCCOC)C3)c2c1 (centres undefined)	.	.	.	-0.8	.
COc1ccc(/C=N/NC(=O)c2nn(-c3ccccc3)c(=O)c3c(N)scc23)cc1	2.2	3.4	0.2	50.7*	17.0
C/C=C\C=C\C(=O)N1CC2(CC(c3cccc(NC(=O)COc4ccc(Cl)cc4)c3)=NO2)C[C@H]1C(N)=O (some centres undefined)	9.6	30.9	-0.5	11.7	.
SMILES	UBC9 SUMO inh	PHOSPHO1 inh	p-CIP stab down	NadD inh	NadD conf
CCN(CC)Cc1c(O)ccc2c(=O)c(Oc3ccccc3OC)coc12	52.2*	21.6	-17.1	10.3	.
CCCCCCCCCCCCCCCC[n+]1ccc(C(N)=O)cc1	14.3	5.7	3.2	29.3*	-4.6
CSc1ncnc2c1ncn2CCCN1CCN(c2ncccn2)CC1	.	.	.	10.8	.
CCNC(=O)C1(C)CCN(C(=O)c2c(-c3ccccc3)noc2C)C1 (centres undefined)	.	.	.	2.9	.
O=C1CCC/C=C\C[C@H](CC(=O)N(CCO)Cc2ccccc2)C(=O)N2CCC[C@@H]2CO1	.	.	.	-4.0	.
Cc1ccccc1Nc1nc(-c2sc(NC(=O)c3cccc(Cl)c3)nc2C)cs1	5.2	-10.0	-15.0	.	.
O=[N+]([O-])c1cccc(-c2cc(-c3cc(Br)ccc3O)[nH]n2)c1	1.6	23.0	-16.3	37.7*	4.4
CC(=O)Nc1ccc(/C(C)=N/NS(=O)(=O)c2ccc(C)cc2)cc1	-13.2	5.4	8.9	1.0	.
Cc1cccc(-c2ccc3[nH]c4c(c3c2)CCN2C[C@@H]([C@H](C)OC(=O)Nc3ccccc3C)[C@@H](N(C)C(=O)Nc3ccccc3C)C[C@@H]42)c1	.	.	.	23.3	.
CC(C)C[C@H]1CN([C@@H](CC(C)C)CN2CCC[C@H]2CN2C(=O)C(=O)NC[C@@H]2Cc2ccc(O)cc2)C(=O)C(=O)N1CC1CCCCCC1	.	.	.	30.1*	21.0
CCOC(=O)c1ccc(N=C2C(=S)N(c3ccc(C(=O)OCC)cc3)C(=N)N2/N=C/c2ccccc2)cc1	-3.8	-25.7	-13.0	39.1*	13.2
O=C(/C=C/c1ccco1)NC(=S)Nc1ccc(O)c(-c2nc3ccccc3s2)c1	.	8.6	0.8	47.3*	0.0
COc1cc2c(cc1NC(=O)C(C)OC(=O)c1ccc(S(=O)(=O)Nc3ccccc3Cl)cc1)oc1ccccc12 (centres undefined)	14.9	23.9	14.5	31.9*	1.9
O=S(=O)(O)c1cc(O)c2ccc(Nc3ccccc3)cc2c1	.	.	.	32.7*	65.6*
N=c1c(C(=O)NCc2ccccc2)cc2c(=O)n3ccccc3nc2n1Cc1ccco1	46.4	20.4	-8.3	31.1*	10.4
O=C(CC1c2ccccc2C=C(c2ccsc2)N1c1ccc(-c2cccnc2)cc1)C1CC1 (centres undefined)	.	.	.	32.9*	11.8
Cn1c(N)c(C(=O)COC(=O)c2cc(C3CC3)nc3ccccc23)c(=O)n(Cc2ccccc2)c1=O	-36.6	13.3	-8.5	42.7*	7.1
N=c1c(S(=O)(=O)c2ccc(Cl)cc2)cc2c(=O)n3ccccc3nc2n1C1CCCCC1	-3.2	35.2	-8.5	43.0*	21.3
